Experimental data taken from PubChem BioAssay (EPA / NIEHS).
Inconclusive results are not listed. Active and inactive are the calls of the source. How the source made its calls: active means hit-call score of the fitted dose curve at least 0.9, where 1 is the maximum; inconclusive means response in the unintended direction; inactive means score below 0.9.

Test: Tanguay_ZF_120hpf_CFIN_legacy: (Legacy) Oregon State University Tanguay Lab 120 Hour Post-fertilization zebrafish Assay for Caudal Fin Malformation (AID 2283649)
In short: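 Single dechorionated 5D wild-type embryos are dosed at 6 hpf (final DMSO 0.64%) and held statically at 28C. Caudal fin malformation is recorded as present or absent at 120 hpf under brightfield, excluding dead embryos.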
In the case of `Cc1cc(-c2ccc(N)c(C)c2)ccc1N`, the outcome is reported as “inactive”. For `NS(=O)(=O)C(F)(F)C(F)(F)C(F)(F)C(F)(F)C(F)(F)C(F)(F)C(F)(F)C(F)(F)F`, the AC50 was 4.88 µM (active). For `Oc1ccc(C(c2ccc(O)cc2)(C(F)(F)F)C(F)(F)F)cc1`, the AC50 was 54 µM (active). With `C=CC(=O)NCNC(=O)C=C` the outcome was “inactive”. In the case of `Nc1ccc(-c2ccc(N)cc2)cc1`, the outcome is reported as “inactive”. For `O=C(O)C(F)(F)C(F)(F)C(F)(F)C(F)(F)C(F)(F)C(F)(F)C(F)(F)C(F)(F)F`, the outcome was “inactive”. In the case of `CC(C)(c1ccccc1)c1ccc(O)cc1`, the outcome is reported as “inactive”. For `C[C@]12CCC(=O)C=C1CC[C@@H]1[C@@H]2CC[C@@]2(C)[C@H]1CC[C@]2(C)O`, the outcome was “inactive”.

Test: Tanguay_ZF_120hpf_PIG_legacy: (Legacy) Oregon State University Tanguay Lab 120 Hour Post-fertilization zebrafish Assay for Pigmentation Malformation (AID 2283650)
In short: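 Dechorionated Tropical 5D wild-type embryos, one per well from 6 hpf, statically exposed at 28C in the dark until 120 hpf, 0.64% DMSO final. Pigmentation scored present/absent by brightfield microscopy; dead embryos not scored; fitted versus DMSO.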
For `Cc1cc(-c2ccc(N)c(C)c2)ccc1N`, the outcome was “inactive”. In the case of `CCOC(=O)C(O)(c1ccc(Cl)cc1)c1ccc(Cl)cc1`, the outcome is reported as “inactive”. For `NS(=O)(=O)C(F)(F)C(F)(F)C(F)(F)C(F)(F)C(F)(F)C(F)(F)C(F)(F)C(F)(F)F`, the outcome was “inactive”. With `CC(c1ccc(O)cc1)(c1ccc(O)cc1)c1ccc(O)cc1` the outcome was “inactive”. In the case of `CN(C)CCO`, the outcome is reported as “inactive”. With `c1cc2ccc3cccc4ccc(c1)c2c34` the outcome was “inactive”. For `CCC(C)(c1ccc(O)cc1)c1ccc(O)cc1`, the AC50 was 43.2 µM (active). For `Oc1ccc(C(c2ccc(O)cc2)(C(F)(F)F)C(F)(F)F)cc1`, the AC50 was 56.9 µM (active). With `C=CC(=O)NCNC(=O)C=C` the outcome was “inactive”. In the case of `Cc1ccc(O)c(C)c1`, the outcome is reported as “inactive”. For `CC(C)(O)C(=O)Nc1ccc([N+](=O)[O-])c(C(F)(F)F)c1`, the outcome was “inactive”. With `C[C@]12CCC(=O)C=C1CC[C@@H]1[C@@H]2CC[C@]2(C)C(=O)CC[C@@H]12` the AC50 was 43.9 µM (active).
